AHR activator: activators of human aryl hydrocarbon receptor | P35869 | AHR-responsive luciferase reporter cells, luminescence | activation, % at 5 µM | 320,000 tested, 2.5% active; in the data active = activation above about 47%
SUMO Mot1 rescue: blocks SUMOylation pathway, rescuing yeast Mot1-301 growth; S. cerevisiae Mot1-301 growth rescue, ATP luminescence, 38.5C; percent above DMSO median, 100 means doubled; growth rescue, % at 18.8 µM; 320,000 tested, 1% active; AID 2716;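 active = every valid replicate shows activation above 250% relative to neutral control wells; inactive = the rest, any valid replicate at or below 250%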
AI-2 QS mod: modulates the Vibrio harveyi AI-2 quorum sensing system; Vibrio harveyi JMH597 AI-2 luminescence/OD600 ratio, 9 h; active compounds read low; strain lacks LuxN and CqsS sensors; 0 = neutral-control median; activity change, % at 7.5 µM; 300,000 tested, 0.4% active; AID 2094; in the data active = activity change below about -75%, passing the limit was not always enough;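 also: luminescence divided by OD600 gain over 9 h not by final OD600 alone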
NTR1 ag: activates human neurotensin receptor 1 | NTR1-U2OS beta-arrestin-GFP spot imaging, agonist mode | AID 493036 | P30989 | 330,000 tested, 0.17% active | activation, % at 20 µM;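 active = activation at or above 40% of the spot to cytoplasm intensity ratio, with at least 20 cells analyzed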
Target sequence (P30989 whole entry, looked up): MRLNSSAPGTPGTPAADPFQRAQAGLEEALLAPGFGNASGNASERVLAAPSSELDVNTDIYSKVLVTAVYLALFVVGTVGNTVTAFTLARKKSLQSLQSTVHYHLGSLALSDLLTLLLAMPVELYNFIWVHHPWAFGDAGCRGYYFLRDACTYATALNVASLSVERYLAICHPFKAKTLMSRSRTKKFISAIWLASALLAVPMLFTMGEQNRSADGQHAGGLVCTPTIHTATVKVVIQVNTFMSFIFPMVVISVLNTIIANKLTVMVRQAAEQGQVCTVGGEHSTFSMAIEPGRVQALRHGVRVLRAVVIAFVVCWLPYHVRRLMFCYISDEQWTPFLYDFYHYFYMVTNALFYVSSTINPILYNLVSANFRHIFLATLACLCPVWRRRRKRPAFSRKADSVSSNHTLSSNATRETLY
GRIN3A LBD mod: modulates the human NR3A ligand-binding domain; NR3A LBD differential scanning fluorimetry, Tm shift; 0% = protein alone, 100% = glycine-bound protein; Tm shift relative to glycine control, % at 25 µM; 340,000 tested, 2.5% active; AID 1259313;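 active = melting temperature shift of at least 10% of the positive control shift, at one fixed dose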
Cardio protect: modulators protecting cardiomyocytes from myocardial damage; H9c2 cardiomyocytes, H2O2 injury protection, ATPLite, 2 h; protection from H2O2 cell death, % at 20 µM; 360,000 tested, 0.63% active;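 active = compounds giving at least 50% protection of heart cells from peroxide-induced death in the single-dose screen, raw or plate-pattern-corrected value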
A number is an active result; i = inactive; nt = no result given; + = active, no number. Only some compounds are listed: those with a hit (about 6.2% of all), similar ones and a draw of the others.

SMILES	AHR activator	SUMO Mot1 rescue	AI-2 QS mod	NTR1 ag	GRIN3A LBD mod	Cardio protect
CCOc1ccccc1C(=O)N/N=C/c1cccc2cccnc12	i	i	i	i	i	86.2
O=S(=O)(NC1CCN(Cc2ccccc2)CC1)c1ccc2ccccc2c1	i	322	i	i	i	i
Cc1cc(C)c(Nc2cc(S(=O)(=O)O)c(N)c3c2C(=O)c2ccccc2C3=O)c(C)c1	i	i	nt	nt	547.2	i
Nc1ncnc2c1ncn2[C@@H]1O[C@H](C(=O)NCC2CCN(Cc3ccccc3)CC2)[C@@H](O)[C@H]1O	nt	nt	nt	nt	nt	i
COc1cc(S(=O)(=O)NCC(c2ccco2)N2CCCCC2)ccc1NC(C)=O (stereo not drawn)	i	i	nt	i	i	i
O=c1oc2cc(O)ccc2s1	i	i	i	i	i	i
O=C1N=C(N2CCOCC2)S/C1=C/c1ccc(-c2ccc(F)cc2)o1	82.4	i	i	i	i	i
COc1cccc(Nc2nc(NCCO)c3ccccc3n2)c1	49	i	i	i	i	i
Cc1cc(C(=O)c2ccc(Cl)cc2)c(NC(=O)CCl)s1	i	i	i	i	12	i
CCn1cc(/C=C(\NC(=O)c2ccccc2F)C(=O)N2CCN(C)CC2)c2ccccc21	nt	nt	nt	nt	nt	i
COc1ccc(C(CNC(=O)c2ccc(Br)o2)N2CCN(C)CC2)cc1 (stereo not drawn)	i	i	i	i	i	i
Cc1ccc(CNC(=O)c2cc3c(s2)CS(=O)(=O)C3)cc1	i	i	i	i	i	i
CCc1ccc(CN(C)C(=O)c2cc(COc3cccc4cnccc34)on2)cc1	i	i	i	i	i	i
Cc1ccc([N+](=O)[O-])cc1S(=O)(=O)NCCc1c(C)[nH]c2c(C)cccc12	i	i	i	i	33.0	i
Cc1ccc2c(c1)cc(CN(Cc1ccc3c(c1)OCO3)C(=O)c1ccccc1)c1nnnn12	i	336	i	i	i	i
COc1ccccc1OCCCOc1ccc(/C=C2\SC(=O)NC2=O)cc1OC	i	i	i	i	i	i
CC(C)=CCc1cc(-c2oc3cc(O)cc(O)c3c(=O)c2O)ccc1O	i	i	i	i	21	i
c1cncc(-c2nc(NCCCn3ccnc3)c3ccccc3n2)c1	74.8	i	i	i	i	i
CCOC(=O)c1sc2ccccc2c1OC(=O)c1ccccc1	i	i	i	i	14	i
O=C(O)COc1ccccc1/C=N/NC(=O)COc1ccc(-c2ccccc2)cc1	68.3	i	i	i	i	i
CCc1[nH]nc(C(=O)N2CCCC(N3CCN(c4ccccc4C)CC3)C2)c1C (stereo not drawn)	i	i	i	i	i	i
Cc1ccc2nc(SC(C)C(=O)NC3CCCC3)[nH]c2c1 (stereo not drawn)	48.7	i	nt	i	i	i
CCN(CC)CCNc1c(C)cc(CO)c(Cl)c1C	nt	nt	nt	nt	nt	i
NS(=O)(=O)c1ccc(NC(=O)CSc2nnc(Cc3cccs3)n2-c2ccccc2)cc1	i	i	i	i	10	i
O=C(/C=C/Nc1ccccc1)c1ccccc1	i	nt	i	i	nt	i
SMILES	AHR activator	SUMO Mot1 rescue	AI-2 QS mod	NTR1 ag	GRIN3A LBD mod	Cardio protect
CSc1ccc(C(=O)C2CCCN(C(=O)c3ccc4c(c3)OCO4)C2)cc1 (stereo not drawn)	i	i	i	i	i	i
CC(=O)n1c2c(c3ccccc31)OC(N)=C(C#N)C2c1cccc(Cl)c1Cl (stereo not drawn)	48.5	i	i	i	13.5	i
COC(=O)CNC(=O)COC(=O)/C=C/c1cccs1	i	i	i	i	i	i
Cc1cc(=O)oc2cc(OCC(=O)N3CCN(C(=O)C4COc5ccccc5O4)CC3)c(Cl)cc12 (stereo not drawn)	i	i	i	i	i	57.7
COc1cccc(-c2nc(NCc3ccccc3)c3ccccc3n2)c1O	i	i	i	i	i	i
O=C1NC(NS(=O)(=O)c2ccccc2)(C(F)(F)F)C(=O)N1Cc1ccccc1 (stereo not drawn)	i	i	i	i	i	i
C=CCn1c(C)cc(C(=O)COC(=O)c2cncc(Br)c2)c1C	i	i	nt	i	i	i
CC(Sc1nc(N)cc(=O)[nH]1)C(=O)NC1CCCCC1 (stereo not drawn)	i	+	nt	i	i	i
CC1CCCCC12NC(=O)N(CC(=O)OCC(=O)N(C)C1CCCCC1)C2=O (stereo not drawn)	i	i	nt	i	i	i
Cc1ccc(C(=O)NNC(=O)c2n[nH]c(=O)c3ccccc23)cc1C	i	i	nt	i	i	i
Cc1ccc(-c2csc(NC(=O)c3ccc([N+](=O)[O-])o3)n2)cc1	i	i	-158.2	i	i	i
COc1ccc(-n2nc3ccc(NS(C)(=O)=O)cc3n2)cc1Cl	i	i	nt	i	22	i
c1ccc(-c2sc3ccccc3c2-c2ccc(OCCN3CCOCC3)cc2)cc1	i	407	nt	i	i	i
CN(C(=O)c1cccc(NC(=O)Cc2ccc(NC(=O)C3CCCN(S(=O)(=O)c4cccc([N+](=O)[O-])c4)C3)cc2)c1)C1CCCCC1 (stereo not drawn)	nt	nt	nt	nt	10	i
CC12C(=O)N(c3nccs3)C(=O)C1(C)C1CCC2O1 (stereo not drawn)	nt	nt	nt	nt	i	i
Cc1ccccc1OCC(=O)OCC(=O)NC1CCCC1	nt	nt	nt	nt	nt	i
COc1ccc(/C=C2\CCc3ccccc3C2=O)cc1OC	i	i	i	i	i	i
Cn1cc(S(=O)(=O)NCc2ccc3c(c2)OCO3)c(C(F)(F)F)n1	i	i	i	i	i	i
CCc1ccc(NC(=O)CSc2n[nH]c(=O)n2C2CC2)cc1	nt	nt	nt	i	i	i
Cc1cc(NC(=O)CSc2nc3c(sc4ccccc43)c(=O)n2CCc2ccccc2)n[nH]1	i	i	i	i	27	i
CCCOc1ccc(/C=N/Nc2cccc([N+](=O)[O-])c2)c(O)c1	i	i	i	i	33	i
CCN(CC)S(=O)(=O)c1ccc(N/N=C/c2ccc(O)cc2O)nc1	i	i	i	i	24	78
Cc1cc(C(=O)N/N=C/c2ccc([N+](=O)[O-])cc2)c2ccccc2n1	i	i	i	i	i	i
COc1ccccc1CNC(=O)CCC(=O)Nc1nnc(C)s1	i	i	i	i	i	i
Cc1cccc(N/N=C/c2ccccc2O)c1	65	i	i	i	i	i
CC(=O)c1cccc(NC(=O)/C=C/c2ccc(S(=O)(=O)N3CCOCC3)cc2)c1	i	i	nt	i	i	i
Oc1cccc(Nc2ncnc3c2oc2ccccc23)c1	i	i	i	i	21.8	i
O=C(NCc1cccnc1)c1ccc(COc2cccc3ccccc23)o1	77.5	i	i	i	i	i
O=C(Nc1ccccc1)c1nc[nH]c1C(=O)NCCNC(=O)c1[nH]cnc1C(=O)Nc1ccccc1	76	i	nt	i	i	52
COC(=O)c1ccc(/C=C/C(=O)c2cccc(OC)c2)cc1	i	i	i	i	i	i

Compound activity as filed in PubChem BioAssay.
